According to PubChem BioAssay:
Active and inactive are the calls of the source.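 How the source made its calls, unless noted: active means superoxide response below 65% of plate, a cut near 3 SD across the whole screen; inactive means the rest.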

How the values were obtained:
[1] = inhibitors of CD8+ T cell-vesicle binding, pilot screen, LFA-1/ICAM-1 modulator project, MLPCN validation set, flow cytometry (AID 2523;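 active means response below a set limit, under 55% cells CD8-positive and vesicle-bound, and CD8 cells' 90th-percentile brightness under 279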;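 on vesicle binding response: mean PE anti-B7-1 fluorescence of CD8+ cells relative to row control; 100% = QL9-loaded vesicles with DMSO vehicle in the same plate row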); conditions: 2C mouse CD8+ T cells, at 7 µM, stronger effect = lower value; double positive events: measured here: CD8+/vesicle+ event percentage
[2] = target: Integrin beta-1 (Homo sapiens) + Integrin alpha-4 (Homo sapiens) (UniProt P13612+P05556); experiment: inhibition of HUTS-21 binding to VLA-4, pilot screen, VLA-4 allosteric modulator project, U937 cells, HUTS-21 mAb, flow cytometry, validation set (AID 2674;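 active means inhibition above 50%, about 3 SD of the validation set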;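 further: antibody binding induced by the VLA-4 ligand LDV present at three times its Kd; 0% = LDV ligand with antibody and no compound and 100% = antibody without LDV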); conditions: HUTS-21 LIBS mAb binding, at 6.7 µM, stronger effect = higher value, binding induced by LDV ligand
[3] = superoxide lowering in aged yeast cells, pilot screen, validation compound set (AID 2706);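 further: yeast exposed to compound for one week at 30 degrees C before staining; 100% = mean of all compound wells on the same plate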; conditions: S. cerevisiae aging, superoxide DHE fluorescence; at 10 µM, stronger effect = lower value
[4] = target: Beta-adrenergic receptor kinase 1 (Homo sapiens) (UniProt P25098); experiment: GRK2 binders displacing RNA aptamer, biochemical, validation, human GRK2, bead flow cytometry (AID 488806;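 active means aptamer binding inhibition above 30%, about 3 SD of noise from non-fluorescent compounds; inactive means inhibition at or below 30%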); conditions: bead-bound GRK2, FAM-aptamer displacement, at 10 µM, stronger effect = higher value
[5] = target: Beta-2 adrenergic receptor (Homo sapiens) (UniProt P07550); experiment: beta2AR agonists driving receptor internalization, pilot screen, cell-based, FAP fluorogen, flow cytometry, validation set (AID 504459;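 active means percent response above 42, roughly 3 SD of non-fluorescent test compounds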;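 further: agonist-driven loss of surface beta2AR via internalization measured by FAP dye flow cytometry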); conditions: Am2.2-beta2AR cells, FAP surface receptor flow cytometry; at 10 µM; stronger effect = higher value
[6] = target: AP-2 complex subunit beta (Homo sapiens) (UniProt P63010); experiment: inhibitors of arrestin peptide binding to AP2, pilot screen, biochemical, validation set, GST-AP2 beads, flow cytometry (AID 504541;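 active means inhibition above 54%, about 3 SD of non-fluorescent compounds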;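 further: AP2 carries R879A mutation and is captured from E. coli lysate; bead-bound FITC arrestin peptide fluorescence measuring arrestin peptide binding to AP2; 0% = DMSO wells and 100% = excess unlabeled arrestin peptide control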); conditions: FITC arrestin peptide, at 10 µM, stronger effect = higher value, AP2 beta2 appendage fragment, R879A mutant
[7] = yeast V-ATPase proton transport modulators, S. cerevisiae, pHLuorin, HTS validation (AID 504600; in the data active means response above about 15%;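 further: plate controls were DMSO for no effect and reference compound for full effect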); conditions: S. cerevisiae pHLuorin cytosolic pH, at 10 µM, stronger effect = higher value
[8] = tested on: anti-desmoglein-3 scFv antibody binding to human DSG3; experiment: inhibitors of anti-DSG3 scFv binding to DSG3, pilot screen, biochemical, validation compound set, bead-based, flow cytometry (AID 588368;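 active means binding below the plate cutoff, the plate median minus 3 SD, with a reading above zero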;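 further: signal is the median channel fluorescence of bead-bound GFP antibody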); conditions: Protein G beads, DSG3-Fc, scFv-GFP binding, at 10 µM, stronger effect = lower value
[9] = inhibitors of fungal efflux pumps CDR1, CDR2, MDR1, pilot screen, validation compound set, multiplex, phenotypic (AID 588506;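 active means efflux inhibition above 0.42, the validation set average plus 4 SD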;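 further: Nile Red retained in cells so higher fluorescence means more efflux inhibition; 0 = negative control wells and 1 = enniatin B 25 µM full block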); conditions: S. cerevisiae pump-expressing triplex, Nile Red efflux flow cytometry; at 10 µM; stronger effect = higher value; the pumps come from Candida albicans
[10] = target: ATP-binding cassette sub-family B member 6 (Homo sapiens) (UniProt Q9NP58); experiment: ABCB6 transporter inhibitors, pilot screen, K562-ABCB6 cells, flow cytometry, validation set (AID 588550;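 active means inhibition above the screen-wide mean plus 3 SD, about 51%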;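 further: 0% = DMSO wells and 100% = benzethonium chloride 70 µM positive control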); conditions: K562-ABCB6 porphyrin accumulation, 1 h, at 10 µM, stronger effect = higher value
[11] = promoters of myeloid differentiation in arrested cells, primary screen, cell-based, GFP/MAC1 double positive, flow cytometry, validation set (AID 588685;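 active means differentiation response of at least 50%, scaled between solvent and reference control, from cells with both markers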;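 further: compound exposure lasts four days before antibody staining and flow analysis; 0% = DMSO wells and 100% = 5 µM fulvestrant positive control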); conditions: ER-HoxA9 marrow cells, stronger effect = higher value, normalized: vehicle 0, fulvestrant 100

ATP-binding cassette sub-family B member 6 (Homo sapiens), sequence (Q9NP58 whole entry, looked up): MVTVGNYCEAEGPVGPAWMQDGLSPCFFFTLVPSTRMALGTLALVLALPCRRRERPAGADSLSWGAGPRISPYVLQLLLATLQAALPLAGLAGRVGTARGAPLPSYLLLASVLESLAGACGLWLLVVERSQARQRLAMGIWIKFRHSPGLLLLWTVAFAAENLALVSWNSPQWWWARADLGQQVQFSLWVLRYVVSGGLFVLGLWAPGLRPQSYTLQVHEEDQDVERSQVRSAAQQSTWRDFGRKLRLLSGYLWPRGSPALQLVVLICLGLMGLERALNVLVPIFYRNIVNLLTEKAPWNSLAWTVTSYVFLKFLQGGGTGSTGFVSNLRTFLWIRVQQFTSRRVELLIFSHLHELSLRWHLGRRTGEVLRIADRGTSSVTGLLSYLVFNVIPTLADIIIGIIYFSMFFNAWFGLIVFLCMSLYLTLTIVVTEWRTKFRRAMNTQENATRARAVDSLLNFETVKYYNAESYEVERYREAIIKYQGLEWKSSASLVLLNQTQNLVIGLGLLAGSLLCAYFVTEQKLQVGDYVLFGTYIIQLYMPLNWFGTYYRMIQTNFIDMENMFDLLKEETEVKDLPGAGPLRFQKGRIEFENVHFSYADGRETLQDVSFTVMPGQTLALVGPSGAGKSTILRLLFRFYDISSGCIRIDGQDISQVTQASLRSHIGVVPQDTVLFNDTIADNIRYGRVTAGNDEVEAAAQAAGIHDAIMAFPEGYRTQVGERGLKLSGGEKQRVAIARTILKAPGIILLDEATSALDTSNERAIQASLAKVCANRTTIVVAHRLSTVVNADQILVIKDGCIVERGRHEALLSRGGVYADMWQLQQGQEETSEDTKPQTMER
Beta-2 adrenergic receptor (Homo sapiens), sequence (P07550 whole entry, looked up): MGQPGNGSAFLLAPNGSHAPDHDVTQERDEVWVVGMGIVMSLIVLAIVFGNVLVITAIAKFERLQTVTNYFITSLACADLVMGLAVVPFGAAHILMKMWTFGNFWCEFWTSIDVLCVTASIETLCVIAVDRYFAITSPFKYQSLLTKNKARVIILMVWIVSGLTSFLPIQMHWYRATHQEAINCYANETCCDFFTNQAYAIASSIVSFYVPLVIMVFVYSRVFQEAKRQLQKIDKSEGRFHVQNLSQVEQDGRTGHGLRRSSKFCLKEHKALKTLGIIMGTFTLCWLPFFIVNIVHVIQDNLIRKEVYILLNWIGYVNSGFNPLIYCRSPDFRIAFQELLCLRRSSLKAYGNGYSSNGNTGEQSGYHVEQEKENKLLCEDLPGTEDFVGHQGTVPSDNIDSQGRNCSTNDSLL
Integrin beta-1 (Homo sapiens) + Integrin alpha-4 (Homo sapiens), sequence (P05556 whole entry, looked up): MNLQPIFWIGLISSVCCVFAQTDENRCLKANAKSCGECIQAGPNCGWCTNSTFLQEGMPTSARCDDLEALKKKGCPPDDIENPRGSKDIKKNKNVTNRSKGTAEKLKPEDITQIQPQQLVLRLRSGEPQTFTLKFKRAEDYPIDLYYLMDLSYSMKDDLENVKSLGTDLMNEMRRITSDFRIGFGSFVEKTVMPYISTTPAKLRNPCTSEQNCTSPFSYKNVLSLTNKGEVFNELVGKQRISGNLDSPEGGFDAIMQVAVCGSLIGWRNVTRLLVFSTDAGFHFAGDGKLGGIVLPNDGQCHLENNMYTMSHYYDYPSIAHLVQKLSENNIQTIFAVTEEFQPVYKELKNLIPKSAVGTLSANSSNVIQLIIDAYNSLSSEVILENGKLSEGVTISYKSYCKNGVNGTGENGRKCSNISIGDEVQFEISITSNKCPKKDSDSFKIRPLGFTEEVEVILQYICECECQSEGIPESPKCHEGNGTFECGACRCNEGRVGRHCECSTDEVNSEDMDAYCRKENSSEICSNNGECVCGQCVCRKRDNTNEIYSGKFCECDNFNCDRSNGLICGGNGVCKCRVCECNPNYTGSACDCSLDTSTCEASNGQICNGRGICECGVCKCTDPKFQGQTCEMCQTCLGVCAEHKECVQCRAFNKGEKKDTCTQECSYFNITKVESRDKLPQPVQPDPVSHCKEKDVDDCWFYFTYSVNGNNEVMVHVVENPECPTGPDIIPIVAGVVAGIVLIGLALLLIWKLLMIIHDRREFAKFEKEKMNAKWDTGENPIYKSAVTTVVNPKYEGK
Integrin beta-1 (Homo sapiens) + Integrin alpha-4 (Homo sapiens), sequence (P13612 whole entry, looked up): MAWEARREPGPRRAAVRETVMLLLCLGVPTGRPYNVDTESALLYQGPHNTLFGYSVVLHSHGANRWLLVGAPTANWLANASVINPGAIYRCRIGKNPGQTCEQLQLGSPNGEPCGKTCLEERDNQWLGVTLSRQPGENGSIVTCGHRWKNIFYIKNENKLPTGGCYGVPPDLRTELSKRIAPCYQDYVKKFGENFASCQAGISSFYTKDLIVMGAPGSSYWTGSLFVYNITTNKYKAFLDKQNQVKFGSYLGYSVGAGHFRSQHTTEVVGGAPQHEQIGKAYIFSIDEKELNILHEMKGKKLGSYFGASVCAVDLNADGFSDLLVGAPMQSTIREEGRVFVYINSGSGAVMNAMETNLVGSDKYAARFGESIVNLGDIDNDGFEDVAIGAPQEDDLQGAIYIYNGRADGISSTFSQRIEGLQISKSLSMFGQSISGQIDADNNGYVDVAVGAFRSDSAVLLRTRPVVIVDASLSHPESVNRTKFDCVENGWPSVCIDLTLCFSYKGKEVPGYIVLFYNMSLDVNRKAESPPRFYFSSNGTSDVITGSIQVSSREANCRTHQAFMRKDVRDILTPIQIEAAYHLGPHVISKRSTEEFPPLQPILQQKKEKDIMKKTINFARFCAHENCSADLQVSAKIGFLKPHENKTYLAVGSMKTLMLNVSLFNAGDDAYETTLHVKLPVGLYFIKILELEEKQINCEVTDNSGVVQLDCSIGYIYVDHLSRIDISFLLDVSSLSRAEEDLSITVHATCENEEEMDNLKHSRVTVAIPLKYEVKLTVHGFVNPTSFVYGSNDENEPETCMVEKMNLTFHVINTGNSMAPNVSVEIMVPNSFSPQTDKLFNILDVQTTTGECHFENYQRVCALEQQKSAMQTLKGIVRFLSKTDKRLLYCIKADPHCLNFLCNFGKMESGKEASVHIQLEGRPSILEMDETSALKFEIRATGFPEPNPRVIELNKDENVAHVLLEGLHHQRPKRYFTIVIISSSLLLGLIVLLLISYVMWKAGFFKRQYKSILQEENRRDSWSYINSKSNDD
Beta-adrenergic receptor kinase 1 (Homo sapiens), sequence (P25098 whole entry, looked up): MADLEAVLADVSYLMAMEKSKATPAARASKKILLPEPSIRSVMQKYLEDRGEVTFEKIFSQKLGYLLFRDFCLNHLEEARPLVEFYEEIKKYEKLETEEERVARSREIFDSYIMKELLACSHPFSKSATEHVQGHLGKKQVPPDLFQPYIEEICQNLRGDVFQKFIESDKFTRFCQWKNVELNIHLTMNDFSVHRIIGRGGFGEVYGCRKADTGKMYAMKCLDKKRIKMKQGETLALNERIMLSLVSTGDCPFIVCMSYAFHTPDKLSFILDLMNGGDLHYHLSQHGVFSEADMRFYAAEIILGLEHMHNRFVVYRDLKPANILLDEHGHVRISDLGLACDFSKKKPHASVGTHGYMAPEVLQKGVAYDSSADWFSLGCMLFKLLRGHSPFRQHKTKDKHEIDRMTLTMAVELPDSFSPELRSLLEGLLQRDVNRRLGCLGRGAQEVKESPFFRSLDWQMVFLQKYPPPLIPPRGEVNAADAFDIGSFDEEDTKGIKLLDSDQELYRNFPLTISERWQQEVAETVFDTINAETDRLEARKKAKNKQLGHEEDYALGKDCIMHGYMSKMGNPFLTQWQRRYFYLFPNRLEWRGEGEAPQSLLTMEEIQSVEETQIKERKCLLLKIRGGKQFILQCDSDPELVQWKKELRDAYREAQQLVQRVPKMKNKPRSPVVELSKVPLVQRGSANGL
AP-2 complex subunit beta (Homo sapiens), sequence (P63010 whole entry, looked up, the tested form may be a part, one chain of several): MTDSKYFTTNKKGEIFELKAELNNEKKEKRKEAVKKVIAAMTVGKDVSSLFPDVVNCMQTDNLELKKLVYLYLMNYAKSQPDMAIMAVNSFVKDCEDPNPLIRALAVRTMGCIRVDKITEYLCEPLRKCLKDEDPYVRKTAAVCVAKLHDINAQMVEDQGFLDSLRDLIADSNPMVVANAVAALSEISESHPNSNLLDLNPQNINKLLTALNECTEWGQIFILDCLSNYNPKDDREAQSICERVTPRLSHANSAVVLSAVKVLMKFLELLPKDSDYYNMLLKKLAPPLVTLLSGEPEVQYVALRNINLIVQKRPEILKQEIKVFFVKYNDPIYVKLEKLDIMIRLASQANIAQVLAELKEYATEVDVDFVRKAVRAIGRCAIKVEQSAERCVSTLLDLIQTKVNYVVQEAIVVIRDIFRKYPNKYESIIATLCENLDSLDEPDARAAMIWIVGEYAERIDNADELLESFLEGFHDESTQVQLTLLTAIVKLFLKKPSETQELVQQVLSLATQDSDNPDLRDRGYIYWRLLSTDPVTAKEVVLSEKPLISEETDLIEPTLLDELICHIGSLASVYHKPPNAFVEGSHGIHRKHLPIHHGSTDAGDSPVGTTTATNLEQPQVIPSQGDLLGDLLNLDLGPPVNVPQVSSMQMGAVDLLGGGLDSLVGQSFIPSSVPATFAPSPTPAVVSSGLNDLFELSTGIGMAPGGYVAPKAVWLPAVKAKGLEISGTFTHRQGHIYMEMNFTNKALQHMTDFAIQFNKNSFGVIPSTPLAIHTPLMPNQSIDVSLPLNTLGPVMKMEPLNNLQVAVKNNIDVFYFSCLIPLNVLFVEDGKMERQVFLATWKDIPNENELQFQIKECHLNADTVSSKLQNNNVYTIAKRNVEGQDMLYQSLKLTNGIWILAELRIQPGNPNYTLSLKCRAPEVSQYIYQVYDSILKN

| Structure (SMILES) | double positive events [1] [%] | vesicle binding response [1] | inhibition [2] | superoxide response (% of plate) [3] | aptamer binding inhibition [4] | response [5] | inhibition [6] | response [7] | binding (% of control) [8] | efflux inhibition (fraction of control) [9] | inhibition [10] | differentiation response [11] |
| --- | --- | --- | --- | --- | --- | --- | --- | --- | --- | --- | --- | --- |
| COc1ccc(C)cc1S(=O)(=O)Nc1ccc(F)cc1 | 64.5 | 172% (inactive) | 5.61% (inactive) | 98.8% (inactive) | 1% (inactive) | 0.44% (inactive) | 2.42% (inactive) | -2.48% (inactive) | 102% (inactive) | 0.06 (inactive) | 17% (inactive) | -3.11% (inactive) |
| Cc1ccc2c(c1)c1c(n2C)C(=O)CCC1 | 57.6 | 126% (inactive) | -7.79% (inactive) | 86.4% (inactive) | 2% (inactive) | 6.59% (inactive) | -3.89% (inactive) | -3.07% (inactive) | 97.9% (inactive) | 0.41 (inactive) | 0% (inactive) | -8.96% (inactive) |
| COc1ccc(O)c(N)c1 | 70.2 | 381% (inactive) | -22.3% (inactive) | 104% (inactive) | 5% (inactive) | 76.4% (active) | 20.1% (inactive) | 3.74% (inactive) | 99.1% (inactive) | -0.1 (inactive) | 7% (inactive) | -0.8% (inactive) |
| COc1ccc(/C=C\C(=O)c2c(O)ccc3c(C)cc(=O)oc23)cc1OC | 60.8 | 182% (inactive) | 14.2% (inactive) | 94.3% (inactive) | 1% (inactive) | 16.8% (inactive) | 60.6% (active) | -0.16% (inactive) | 106% (inactive) | 0.29 (inactive) | -4% (inactive) | -1.05% (inactive) |
| CCOC(=O)c1cnc2ccc(C(=O)OC)cc2c1Nc1ccc2c(c1)OCCO2 | 63.9 | 266% (inactive) | 0.59% (inactive) | 99.1% (inactive) | 6% (inactive) | -25.7% (inactive) | -8.06% (inactive) | -27.9% (inactive) | 97.4% (inactive) | 0.08 (inactive) | -2% (inactive) | -0.06% (inactive) |
| CC(C)CC(=O)N(Cc1ccc(F)cc1)C1CCS(=O)(=O)C1 (configuration not stated) | 61.8 | 204% (inactive) | 0.25% (inactive) | 114% (inactive) | 2% (inactive) | 22.9% (inactive) | 1.93% (inactive) | 3.28% (inactive) | 102% (inactive) | 0.91 (active) | 19% (inactive) | -8.96% (inactive) |
| O=C(NCCc1nc2ccccc2[nH]1)c1cccc(Br)c1 | 72.8 | 224% (inactive) | 11.9% (inactive) | 92.6% (inactive) | 4% (inactive) | -6.54% (inactive) | -1.76% (inactive) | 3.78% (inactive) | 97.8% (inactive) | -0.1 (inactive) | 5% (inactive) | 0.8% (inactive) |
| O=C(O)C1Sc2[nH]c(=O)sc2C2c3ccc(O)cc3OC(=O)C12 (configuration not stated) | 62.6 | 157% (inactive) | -11.8% (inactive) | 107% (inactive) | 1% (inactive) | -11.1% (inactive) | -0.44% (inactive) | 5.3% (inactive) | 95.7% (inactive) | -0.1 (inactive) | -131% (inactive) | -3.11% (inactive) |
| O=C(Nc1ccccc1)OCC1CCCN2CCCCC12 (configuration not stated) | 80 | 511% (inactive) | -0.27% (inactive) | 93.9% (inactive) | -2% (inactive) | -23.8% (inactive) | -10.6% (inactive) | 1.1% (inactive) | 112% (inactive) | -0.04 (inactive) | 16% (inactive) | 63% (active) |
| O=C(Cc1ccc(Br)cc1)c1ccc(O)cc1O | 58.3 | 228% (inactive) | -23.6% (inactive) | 97.7% (inactive) | -1% (inactive) | -3.21% (inactive) | -2.59% (inactive) | 1.13% (inactive) | 105% (inactive) | 0.09 (inactive) | 2% (inactive) | 12.3% (inactive) |
| CCc1cccc(OC2OC(CO)C(O)C(O)C2NC(C)=O)c1 (configuration not stated) | 69.6 | 308% (inactive) | -5.38% (inactive) | 98.7% (inactive) | 1% (inactive) | -16.8% (inactive) | -1.83% (inactive) | 4.31% (inactive) | 103% (inactive) | -0.13 (inactive) | 7% (inactive) | 0.92% (inactive) |
| COc1cccc(OC)c1C(=O)NCCSC1CCCCC1 | 61.3 | 68.6% (inactive) | 1.59% (inactive) | 85.2% (inactive) | 1% (inactive) | 0.14% (inactive) | -3.95% (inactive) | -0.98% (inactive) | 104% (inactive) | -0.25 (inactive) | -5% (inactive) | -16.3% (inactive) |
| Cc1oc(/C=N/NC(=O)CC2(C)OCCO2)cc1Br | 60.6 | 93.4% (inactive) | 4.27% (inactive) | 107% (inactive) | -3% (inactive) | 4.99% (inactive) | 0.64% (inactive) | 68.3% (active) | 104% (inactive) | -0.245 (inactive) | 18% (inactive) | -0.18% (inactive) |
| C[C@H](NC(=O)NCCc1ccccc1)C(=O)O | 58.1 | 252% (inactive) | 2.3% (inactive) | 104% (inactive) | 6% (inactive) | 0.08% (inactive) | -3.97% (inactive) | -4.57% (inactive) | 99.1% (inactive) | -0.13 (inactive) | 3% (inactive) | 4% (inactive) |
| COc1ccc(CN(CCC(c2ccc(F)cc2)C2CCOC(C)(C)C2)C(=O)c2ccco2)cc1 (configuration not stated) | 59.4 | 144% (inactive) | -8.62% (inactive) | 104% (inactive) | 5% (inactive) | 22.1% (inactive) | -11.3% (inactive) | 1.03% (inactive) | 101% (inactive) | 0.12 (inactive) | 3% (inactive) | -13.6% (inactive) |
| COc1ccc(-c2c(NC(=O)c3ccco3)n(C)c3ccccc3c2=O)cc1 | 58.6 | 125% (inactive) | -1.09% (inactive) | 102% (inactive) | 3% (inactive) | 5.47% (inactive) | -5.24% (inactive) | -3.79% (inactive) | 99.6% (inactive) | -0.37 (inactive) | -2% (inactive) | -7.5% (inactive) |
| Nc1ccc(N=Nc2ccccc2)c(N)n1 | 61.7 | 133% (inactive) | 28.7% (inactive) | 114% (inactive) | 3% (inactive) | -11.9% (inactive) | 4.28% (inactive) | 6.54% (inactive) | 103% (inactive) | -0.26 (inactive) | 4% (inactive) | -5.97% (inactive) |
| CC(=O)Oc1ccc(C2OC(=O)c3ccccc3N2C(C)=O)cc1 (configuration not stated) | 63.2 | 146% (inactive) | 19% (inactive) | 98.4% (inactive) | 1% (inactive) | 15.3% (inactive) | 0.53% (inactive) | -2.98% (inactive) | 98.1% (inactive) | 0.03 (inactive) | 8% (inactive) | -4.57% (inactive) |
| CC(COc1ccccc1)N(CCCl)Cc1ccccc1 (configuration not stated) | 70.8 | 566% (inactive) | 6.46% (inactive) | 97.4% (inactive) | 2% (inactive) | -7.17% (inactive) | 1.11% (inactive) | 2.49% (inactive) | 100% (inactive) | -0.35 (inactive) | 10% (inactive) | 0% (inactive) |
| O=c1cc(Cn2ccnc2)c2cc3c(cc2o1)CCC3 | 57.6 | 143% (inactive) | -11.3% (inactive) | 99.2% (inactive) | -2% (inactive) | -7.31% (inactive) | 8.12% (inactive) | -1.72% (inactive) | 105% (inactive) | 0.08 (inactive) | 2% (inactive) | 48.8% (inactive) |
| CCN(CC)CCN1C(=O)C(=O)/C(=C(/O)c2c(C)[nH]c(C(=O)OC)c2C)C1c1cccnc1 (configuration not stated) | 60.5 | 235% (inactive) | -19.5% (inactive) | 95.2% (inactive) | 4% (inactive) | 13.3% (inactive) | 0.35% (inactive) | -2.49% (inactive) | 103% (inactive) | 0.05 (inactive) | 9% (inactive) | -12% (inactive) |
| C[C@H]1O[C@H]1P(=O)(O)O | 66.2 | 197% (inactive) | 15.1% (inactive) | 95.9% (inactive) | 5% (inactive) | -11.7% (inactive) | 6.72% (inactive) | 17.1% (active) | 103% (inactive) | -0.09 (inactive) | 9% (inactive) | 12.8% (inactive) |
| O=C(c1cc2cc(Br)ccc2o1)N1CCCCC1 | 63.8 | 320% (inactive) | 10.5% (inactive) | 86.2% (inactive) | -4% (inactive) | -13.7% (inactive) | -1.81% (inactive) | -0.39% (inactive) | 73.3% (active) | 0.05 (inactive) | 6% (inactive) | 4% (inactive) |
| CCc1ccc(/C=C2\SC(=S)N(CCC(=O)N3CCN(C)CC3)C2=O)cc1 | 56.3 | 275% (inactive) | -16.8% (inactive) | 90.8% (inactive) | -1% (inactive) | 39.6% (inactive) | -7.8% (inactive) | -6.7% (inactive) | 101% (inactive) | 0.3 (inactive) | 2% (inactive) | 10.4% (inactive) |
| O=C1Nc2ccc3sc4ccccc4c3c2C1=O | 62 | 162% (inactive) | 9.63% (inactive) | 111% (inactive) | 1% (inactive) | 3.08% (inactive) | -0.66% (inactive) | -7.6% (inactive) | 102% (inactive) | -0.19 (inactive) | -15% (inactive) | -0.18% (inactive) |
| COc1ccc(C(=O)C2CCCCC2=O)cc1 (configuration not stated) | 67.8 | 193% (inactive) | 9.1% (inactive) | 100% (inactive) | 0% (inactive) | 15.9% (inactive) | 2.47% (inactive) | -6% (inactive) | 101% (inactive) | 0.04 (inactive) | 16% (inactive) | -7.94% (inactive) |
